# Tests used:
# Assay in all cases: DAPPL (digital affinity profiling via proximity ligation, sequencing); 10 mM Tris-HCl pH 7.5, 50 mM NaCl, 1 mM DTT, 4% glycerol, room temperature, 30 min; GST-TFs on glutathione beads, 16-mer random dsDNA library, 0.1% formaldehyde crosslink after washing; high values mean tight binding
# Settings in all cases: protein: recombinant; tags: N-terminal GST; dsDNA, one strand shown
# FLI1 = biological target: T1, FLI1 (Homo sapiens, UniProt Q01543 1-452)
# T1 sequence: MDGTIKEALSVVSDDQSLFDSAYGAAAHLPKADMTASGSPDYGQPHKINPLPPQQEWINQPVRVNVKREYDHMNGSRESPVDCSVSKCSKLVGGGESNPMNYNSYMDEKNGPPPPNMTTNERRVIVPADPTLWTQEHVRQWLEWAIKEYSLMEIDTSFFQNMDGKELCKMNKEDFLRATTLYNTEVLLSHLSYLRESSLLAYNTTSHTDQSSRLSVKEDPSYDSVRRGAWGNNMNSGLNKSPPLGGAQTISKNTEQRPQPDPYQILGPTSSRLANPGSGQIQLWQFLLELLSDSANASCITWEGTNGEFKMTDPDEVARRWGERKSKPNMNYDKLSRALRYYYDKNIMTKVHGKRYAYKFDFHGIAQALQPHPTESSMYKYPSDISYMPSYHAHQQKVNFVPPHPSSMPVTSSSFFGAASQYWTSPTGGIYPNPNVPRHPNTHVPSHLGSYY
# Summary of the method: (§1)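 Each value of binding signal is a hexamer's read frequency for a factor divided by the same hexamer's frequency in the tag-only sample. Barcoded, bead-captured GST fusions of human transcription factors made in yeast were pooled with that sample and incubated with 200 nmole of a random double-stranded 16-mer DNA library in Tris/NaCl/DTT/glycerol buffer at room temperature for 30 min. Washing, 0.1% formaldehyde crosslinking, proximity ligation, PCR and Illumina NextSeq500 sequencing followed.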
# ELK1 = biological target: T2, ELK1 (Homo sapiens, UniProt P19419 1-428)
# T2 sequence: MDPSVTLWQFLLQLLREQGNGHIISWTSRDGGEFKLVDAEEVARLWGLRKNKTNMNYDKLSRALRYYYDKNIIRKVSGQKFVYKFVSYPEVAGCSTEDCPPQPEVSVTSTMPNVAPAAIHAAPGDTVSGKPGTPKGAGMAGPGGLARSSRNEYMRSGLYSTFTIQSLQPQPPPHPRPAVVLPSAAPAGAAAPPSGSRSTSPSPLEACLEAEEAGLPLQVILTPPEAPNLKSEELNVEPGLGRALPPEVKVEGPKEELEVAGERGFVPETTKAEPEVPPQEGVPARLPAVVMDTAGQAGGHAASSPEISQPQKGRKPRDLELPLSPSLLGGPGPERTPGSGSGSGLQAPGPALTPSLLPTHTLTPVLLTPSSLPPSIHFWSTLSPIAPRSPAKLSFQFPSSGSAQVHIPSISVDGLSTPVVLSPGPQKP
# Summary of the method: as §1
# GABPA = biological target: T3, GABPA (Homo sapiens, UniProt Q06546 1-454)
# T3 sequence: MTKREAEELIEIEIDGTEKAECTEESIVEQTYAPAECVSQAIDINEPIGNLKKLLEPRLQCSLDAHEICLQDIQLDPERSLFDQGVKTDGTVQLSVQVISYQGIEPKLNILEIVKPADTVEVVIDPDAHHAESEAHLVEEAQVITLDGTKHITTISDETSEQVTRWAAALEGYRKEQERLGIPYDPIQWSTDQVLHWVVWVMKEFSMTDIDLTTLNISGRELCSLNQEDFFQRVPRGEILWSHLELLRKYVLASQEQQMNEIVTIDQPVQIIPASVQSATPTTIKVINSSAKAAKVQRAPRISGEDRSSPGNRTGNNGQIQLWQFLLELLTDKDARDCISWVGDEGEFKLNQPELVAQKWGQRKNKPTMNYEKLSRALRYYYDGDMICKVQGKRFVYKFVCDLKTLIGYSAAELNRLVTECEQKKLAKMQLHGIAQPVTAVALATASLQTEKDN
# Summary of the method: as §1
# ERG = biological target: T4, ERG (Homo sapiens, UniProt P11308 1-479)
# T4 sequence: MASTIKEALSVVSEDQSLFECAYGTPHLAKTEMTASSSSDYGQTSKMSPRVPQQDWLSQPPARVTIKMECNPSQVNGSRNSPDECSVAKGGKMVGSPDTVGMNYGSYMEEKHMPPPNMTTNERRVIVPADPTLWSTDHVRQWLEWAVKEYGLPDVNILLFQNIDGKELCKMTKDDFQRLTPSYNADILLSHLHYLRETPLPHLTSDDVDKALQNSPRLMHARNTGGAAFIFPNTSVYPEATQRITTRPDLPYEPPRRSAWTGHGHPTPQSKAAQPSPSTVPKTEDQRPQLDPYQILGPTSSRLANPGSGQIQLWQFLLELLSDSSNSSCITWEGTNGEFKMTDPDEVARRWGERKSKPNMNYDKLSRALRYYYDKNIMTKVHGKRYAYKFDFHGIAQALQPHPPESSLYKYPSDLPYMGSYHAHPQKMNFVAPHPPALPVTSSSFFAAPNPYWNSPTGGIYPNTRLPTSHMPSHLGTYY
# Summary of the method: as §1
# ELF1 = ELF1 (Homo sapiens, UniProt P32519 1-619)
# Summary of the method: as §1
# EHF = biological target: T5, EHF (Homo sapiens, UniProt Q9NZC4 1-300)
# T5 sequence: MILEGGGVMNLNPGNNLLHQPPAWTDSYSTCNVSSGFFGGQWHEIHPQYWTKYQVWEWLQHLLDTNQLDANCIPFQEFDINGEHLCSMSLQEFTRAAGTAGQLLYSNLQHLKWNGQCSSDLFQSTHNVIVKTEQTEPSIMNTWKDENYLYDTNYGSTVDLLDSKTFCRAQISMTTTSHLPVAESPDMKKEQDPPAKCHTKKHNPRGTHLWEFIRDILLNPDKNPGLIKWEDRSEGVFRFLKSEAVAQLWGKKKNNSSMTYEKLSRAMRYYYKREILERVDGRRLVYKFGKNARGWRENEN
# Summary of the method: as §1
# SPI1 = SPI1 (Homo sapiens, UniProt P17947 1-270)
# Summary of the method: as §1
# SPIB = SPIB (Homo sapiens, UniProt Q01892 1-262)
# Summary of the method: as §1
# ELK3 = biological target: T6, ELK3 (Homo sapiens, UniProt P41970 1-407)
# T6 sequence: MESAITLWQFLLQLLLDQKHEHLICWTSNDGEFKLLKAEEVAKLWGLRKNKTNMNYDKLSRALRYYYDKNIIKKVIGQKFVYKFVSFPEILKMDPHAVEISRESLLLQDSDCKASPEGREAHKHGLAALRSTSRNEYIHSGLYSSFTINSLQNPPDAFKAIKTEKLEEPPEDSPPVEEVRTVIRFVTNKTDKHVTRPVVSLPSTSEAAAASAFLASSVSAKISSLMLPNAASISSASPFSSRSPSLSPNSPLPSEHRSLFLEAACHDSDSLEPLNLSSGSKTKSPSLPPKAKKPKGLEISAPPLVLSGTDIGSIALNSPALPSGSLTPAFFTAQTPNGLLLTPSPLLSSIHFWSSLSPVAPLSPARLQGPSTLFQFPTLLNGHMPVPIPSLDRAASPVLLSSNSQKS
# Summary of the method: as §1
# FEV = biological target: T7, FEV (Homo sapiens, UniProt Q99581 1-238)
# T7 sequence: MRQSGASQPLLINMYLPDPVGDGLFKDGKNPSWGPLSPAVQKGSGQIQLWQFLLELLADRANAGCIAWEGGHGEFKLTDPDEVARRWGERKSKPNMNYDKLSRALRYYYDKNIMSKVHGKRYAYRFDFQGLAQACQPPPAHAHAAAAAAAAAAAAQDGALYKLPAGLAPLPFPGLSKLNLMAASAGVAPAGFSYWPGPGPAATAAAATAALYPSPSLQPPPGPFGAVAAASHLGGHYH
# Summary of the method: as §1
# ETV5 = ETV5 (Homo sapiens, UniProt P41161 1-510)
# Summary of the method: as §1
# SPIC = biological target: T8, SPIC (Homo sapiens, UniProt Q8N5J4 1-248)
# T8 sequence: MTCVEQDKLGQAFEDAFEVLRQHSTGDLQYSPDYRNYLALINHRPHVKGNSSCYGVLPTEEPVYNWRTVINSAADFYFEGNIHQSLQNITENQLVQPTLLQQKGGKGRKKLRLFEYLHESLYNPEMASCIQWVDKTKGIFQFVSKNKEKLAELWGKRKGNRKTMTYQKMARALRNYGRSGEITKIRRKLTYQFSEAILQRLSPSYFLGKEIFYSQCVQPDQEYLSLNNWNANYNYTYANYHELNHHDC
# Summary of the method: as §1
# ELF4 = ELF4 (Homo sapiens, UniProt Q99607 1-663)
# Summary of the method: as §1
# ELK4 = biological target: T9, ELK4 (Homo sapiens, UniProt P28324-2 1-405)
# T9 sequence: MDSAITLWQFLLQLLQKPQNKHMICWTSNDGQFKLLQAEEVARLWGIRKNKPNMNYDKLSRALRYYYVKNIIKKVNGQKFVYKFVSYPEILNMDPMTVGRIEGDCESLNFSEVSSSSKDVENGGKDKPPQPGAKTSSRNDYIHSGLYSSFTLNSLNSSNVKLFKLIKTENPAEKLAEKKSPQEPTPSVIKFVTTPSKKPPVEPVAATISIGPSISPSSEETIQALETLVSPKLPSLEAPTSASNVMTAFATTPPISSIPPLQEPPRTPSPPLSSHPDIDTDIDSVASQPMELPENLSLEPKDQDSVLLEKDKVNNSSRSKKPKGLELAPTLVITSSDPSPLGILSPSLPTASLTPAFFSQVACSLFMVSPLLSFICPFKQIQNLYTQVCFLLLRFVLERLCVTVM
# Summary of the method: as §1
# ETV2 = biological target: T10, ETV2 (Homo sapiens, UniProt O00321 1-342)
# T10 sequence: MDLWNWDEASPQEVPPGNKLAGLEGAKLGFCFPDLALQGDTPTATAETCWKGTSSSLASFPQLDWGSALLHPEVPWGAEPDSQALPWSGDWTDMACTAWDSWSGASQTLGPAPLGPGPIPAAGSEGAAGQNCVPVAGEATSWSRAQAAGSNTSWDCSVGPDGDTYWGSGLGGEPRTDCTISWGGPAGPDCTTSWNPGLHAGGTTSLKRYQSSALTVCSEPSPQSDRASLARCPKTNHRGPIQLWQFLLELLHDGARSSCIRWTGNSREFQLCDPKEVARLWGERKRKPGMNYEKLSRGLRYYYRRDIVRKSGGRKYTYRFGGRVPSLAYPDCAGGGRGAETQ
# Summary of the method: as §1
# ETV1 = ETV1 (Homo sapiens, UniProt P50549 1-477)
# Summary of the method: as §1
# ETV5, sequence (P41161 whole entry): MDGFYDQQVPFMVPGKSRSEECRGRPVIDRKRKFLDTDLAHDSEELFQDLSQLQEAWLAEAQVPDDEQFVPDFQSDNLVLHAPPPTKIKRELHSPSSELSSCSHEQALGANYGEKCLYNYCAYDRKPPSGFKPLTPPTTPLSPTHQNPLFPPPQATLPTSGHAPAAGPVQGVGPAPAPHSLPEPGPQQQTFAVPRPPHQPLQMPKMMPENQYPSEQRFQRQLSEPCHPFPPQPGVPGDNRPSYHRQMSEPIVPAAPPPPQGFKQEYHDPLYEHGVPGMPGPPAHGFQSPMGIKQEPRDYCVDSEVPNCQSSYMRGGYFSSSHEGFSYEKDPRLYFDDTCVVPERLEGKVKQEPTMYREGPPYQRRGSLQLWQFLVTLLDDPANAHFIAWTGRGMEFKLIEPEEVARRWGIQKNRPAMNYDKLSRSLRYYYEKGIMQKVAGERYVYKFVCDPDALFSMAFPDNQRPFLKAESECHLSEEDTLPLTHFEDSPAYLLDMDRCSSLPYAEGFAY
# ELF1, sequence (P32519 whole entry): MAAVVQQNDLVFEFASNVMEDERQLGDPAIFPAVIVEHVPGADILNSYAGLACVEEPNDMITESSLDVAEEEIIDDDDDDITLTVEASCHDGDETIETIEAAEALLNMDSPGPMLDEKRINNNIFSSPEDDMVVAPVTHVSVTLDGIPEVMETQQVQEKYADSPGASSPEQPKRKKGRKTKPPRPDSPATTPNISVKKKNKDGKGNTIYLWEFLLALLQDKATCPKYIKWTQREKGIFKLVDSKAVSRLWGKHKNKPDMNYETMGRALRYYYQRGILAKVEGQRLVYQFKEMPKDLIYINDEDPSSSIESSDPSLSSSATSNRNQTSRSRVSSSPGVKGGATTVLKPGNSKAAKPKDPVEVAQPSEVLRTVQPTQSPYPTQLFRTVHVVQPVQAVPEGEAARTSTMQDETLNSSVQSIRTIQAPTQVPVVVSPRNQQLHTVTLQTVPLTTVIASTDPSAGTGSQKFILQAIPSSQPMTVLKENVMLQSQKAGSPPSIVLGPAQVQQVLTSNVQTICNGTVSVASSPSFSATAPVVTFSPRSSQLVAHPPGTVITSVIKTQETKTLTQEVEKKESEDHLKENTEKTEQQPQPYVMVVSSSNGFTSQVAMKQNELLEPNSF
# ELF4, sequence (Q99607 whole entry): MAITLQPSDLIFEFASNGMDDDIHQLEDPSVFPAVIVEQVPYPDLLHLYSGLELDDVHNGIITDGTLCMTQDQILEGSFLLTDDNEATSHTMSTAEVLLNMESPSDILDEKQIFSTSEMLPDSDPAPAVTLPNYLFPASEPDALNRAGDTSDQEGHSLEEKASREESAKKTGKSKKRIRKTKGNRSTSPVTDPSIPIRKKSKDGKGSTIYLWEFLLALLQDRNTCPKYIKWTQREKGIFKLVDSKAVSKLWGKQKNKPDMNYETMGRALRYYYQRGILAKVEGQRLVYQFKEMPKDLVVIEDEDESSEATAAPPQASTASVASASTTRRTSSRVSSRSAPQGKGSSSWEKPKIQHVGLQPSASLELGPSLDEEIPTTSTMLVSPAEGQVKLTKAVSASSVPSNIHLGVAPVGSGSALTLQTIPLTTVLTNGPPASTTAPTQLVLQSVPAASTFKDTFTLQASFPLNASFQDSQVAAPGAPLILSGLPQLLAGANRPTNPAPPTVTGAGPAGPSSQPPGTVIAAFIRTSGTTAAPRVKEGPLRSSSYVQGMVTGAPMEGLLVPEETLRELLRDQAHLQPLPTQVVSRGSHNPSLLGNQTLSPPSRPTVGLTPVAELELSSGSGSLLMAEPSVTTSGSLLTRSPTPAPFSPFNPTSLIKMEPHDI
# ETV1, sequence (P50549 whole entry): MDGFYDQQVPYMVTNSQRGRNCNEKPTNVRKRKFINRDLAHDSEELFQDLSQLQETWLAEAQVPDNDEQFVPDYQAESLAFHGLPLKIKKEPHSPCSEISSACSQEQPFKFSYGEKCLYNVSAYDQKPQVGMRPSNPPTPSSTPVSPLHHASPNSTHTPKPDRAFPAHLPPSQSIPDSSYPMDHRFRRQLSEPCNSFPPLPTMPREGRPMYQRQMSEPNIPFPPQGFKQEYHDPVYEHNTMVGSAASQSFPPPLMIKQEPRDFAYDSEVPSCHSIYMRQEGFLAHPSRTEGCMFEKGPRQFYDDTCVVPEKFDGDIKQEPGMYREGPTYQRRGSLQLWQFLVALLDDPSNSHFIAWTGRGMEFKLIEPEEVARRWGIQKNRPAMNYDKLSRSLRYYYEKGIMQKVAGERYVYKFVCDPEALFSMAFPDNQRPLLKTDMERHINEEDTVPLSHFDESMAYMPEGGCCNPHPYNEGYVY
# SPIB, sequence (Q01892 whole entry): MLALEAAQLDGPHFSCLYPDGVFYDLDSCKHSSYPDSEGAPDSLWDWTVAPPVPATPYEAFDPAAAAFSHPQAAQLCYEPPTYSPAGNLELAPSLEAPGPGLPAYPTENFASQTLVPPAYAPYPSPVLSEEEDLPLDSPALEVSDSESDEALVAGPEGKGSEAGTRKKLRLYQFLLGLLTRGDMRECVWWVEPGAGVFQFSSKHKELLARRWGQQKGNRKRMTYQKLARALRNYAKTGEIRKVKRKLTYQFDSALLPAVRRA
Sequence,binding signal (FLI1),binding signal (ELK1),binding signal (GABPA),binding signal (ERG),binding signal (ELF1),binding signal (EHF),binding signal (SPI1),binding signal (SPIB),binding signal (ELK3),binding signal (FEV),binding signal (ETV5),binding signal (SPIC),binding signal (ELF4),binding signal (ELK4),binding signal (ETV2),binding signal (ETV1)
ACACTC,"1.04 fold enrichment (6-mer frequency, TF over GST control)","1.1 fold enrichment (6-mer frequency, TF over GST control)","1.15 fold enrichment (6-mer frequency, TF over GST control)","1.08 fold enrichment (6-mer frequency, TF over GST control)","1.12 fold enrichment (6-mer frequency, TF over GST control)","1.14 fold enrichment (6-mer frequency, TF over GST control)","1.09 fold enrichment (6-mer frequency, TF over GST control)","1.15 fold enrichment (6-mer frequency, TF over GST control)","1.19 fold enrichment (6-mer frequency, TF over GST control)","1.12 fold enrichment (6-mer frequency, TF over GST control)","1.04 fold enrichment (6-mer frequency, TF over GST control)","1.01 fold enrichment (6-mer frequency, TF over GST control)","1.14 fold enrichment (6-mer frequency, TF over GST control)","1.19 fold enrichment (6-mer frequency, TF over GST control)","1.11 fold enrichment (6-mer frequency, TF over GST control)","1.07 fold enrichment (6-mer frequency, TF over GST control)"
CAACGC,"1.04 fold enrichment (6-mer frequency, TF over GST control)","1.11 fold enrichment (6-mer frequency, TF over GST control)","1.12 fold enrichment (6-mer frequency, TF over GST control)","1.04 fold enrichment (6-mer frequency, TF over GST control)","1.11 fold enrichment (6-mer frequency, TF over GST control)","1.01 fold enrichment (6-mer frequency, TF over GST control)","1.1 fold enrichment (6-mer frequency, TF over GST control)",–,–,"1.06 fold enrichment (6-mer frequency, TF over GST control)","1.01 fold enrichment (6-mer frequency, TF over GST control)","1.1 fold enrichment (6-mer frequency, TF over GST control)","1.11 fold enrichment (6-mer frequency, TF over GST control)","1.03 fold enrichment (6-mer frequency, TF over GST control)","1.1 fold enrichment (6-mer frequency, TF over GST control)","1.05 fold enrichment (6-mer frequency, TF over GST control)"
TGCTTG,"1.31 fold enrichment (6-mer frequency, TF over GST control)","1.15 fold enrichment (6-mer frequency, TF over GST control)","1.11 fold enrichment (6-mer frequency, TF over GST control)","1.15 fold enrichment (6-mer frequency, TF over GST control)","1.18 fold enrichment (6-mer frequency, TF over GST control)","1.31 fold enrichment (6-mer frequency, TF over GST control)","1.17 fold enrichment (6-mer frequency, TF over GST control)","1.2 fold enrichment (6-mer frequency, TF over GST control)","1.11 fold enrichment (6-mer frequency, TF over GST control)","1.09 fold enrichment (6-mer frequency, TF over GST control)","1.2 fold enrichment (6-mer frequency, TF over GST control)","1.31 fold enrichment (6-mer frequency, TF over GST control)","1.12 fold enrichment (6-mer frequency, TF over GST control)","1.4 fold enrichment (6-mer frequency, TF over GST control)","1.26 fold enrichment (6-mer frequency, TF over GST control)","1.21 fold enrichment (6-mer frequency, TF over GST control)"

# Reference: PMC7862700, “An all-to-all approach to the identification of sequence-specific readers for epigenetic DNA modifications on cytosine”
